High-throughput results deposited in PubChem by National Center for Advancing Translational Sciences (NCATS).
LmPK inh: qHTS Assay for Inhibitors of Leishmania Mexicana Pyruvate Kinase (LmPK). hit rate 0.37% among 290,000. Potency, µM (highest dose often 57.5 µM), without a hit: top-dose activity change, negative = inhibition, actives largely listed as inhibitors. purified LmPK, Kinase-Glo ATP luminescence, 1 h. Q27686; also: potency is read from the fitted curve at half-maximal effect; % is scaled to controls: 0 for no effect and ±100 for the full control effect
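In 50 mM imidazole pH 7.2 with 7 mM MgCl2, LmPK (0.1 nM) turned over PEP (0.5 mM) and ADP (0.1 mM) for 1 h at room temperature. Luciferase read-out of ATP.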
Tb PYK inh: qHTS of Trypanosoma Brucei Inhibitors | hit rate 0.12% among 410,000 | Potency, µM (titrated, usually from 76.8 µM), for the others: at the top dose activity, negative = inhibition, usual class: inhibitors | pyruvate kinase (Trypanosoma brucei), Q57TT1 | AID 624173, 2012 | TbPYK enzyme, Kinase-Glo Plus ATP luminescence, 45 min; also: potency is read from the fitted curve at half-maximal effect; % is scaled to controls: 0 for no effect and ±100 for the full control effect; nearly all actives have a fitted effect of over 50% in size
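Screened from lowest to highest concentration, compounds were pinned into TbPYK/substrate mixtures, and ADP (130 uM final) was added. Plates sat at room temperature for 45 min prior to Kinase-Glo Plus detection by luminescence.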
FBPA Giardia inh: qHTS Assay for Inhibitors of Fructose-1,6-bisphosphate Aldolase from Giardia Lamblia | purified Giardia FBPA | A8B2U2 | AID 2451, 2010 | Potency, µM (top dose mostly 59.6 µM), without a hit: at the top dose activity, negative = inhibition, most hits filed as inhibitors | hit rate 0.71% among 290,000; also: potency is read from the fitted curve at half-maximal effect; % is scaled to controls: 0 for no effect and ±100 for the full control effect; nearly all actives have a fitted effect of over 55% in size
Target sequence (A8B2U2 whole entry, looked up): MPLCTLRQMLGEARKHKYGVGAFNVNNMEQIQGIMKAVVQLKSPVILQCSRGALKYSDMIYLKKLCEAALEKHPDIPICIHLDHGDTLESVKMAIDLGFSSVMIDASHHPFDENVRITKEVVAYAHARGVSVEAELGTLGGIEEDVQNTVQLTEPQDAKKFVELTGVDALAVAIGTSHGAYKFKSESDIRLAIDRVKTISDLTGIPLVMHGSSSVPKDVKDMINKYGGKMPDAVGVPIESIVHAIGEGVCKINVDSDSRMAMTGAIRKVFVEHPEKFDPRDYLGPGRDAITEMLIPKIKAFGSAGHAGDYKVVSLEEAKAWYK
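40 nM FBPA preincubated 10 min at RT with compound (up to 57.5 uM final), then substrate plus GAPDH/TPI/NAD/arsenate coupling and diaphorase/resazurin added. Fluorescence read after 20 min at RT, 525/598 nm.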
Shiga toxin inh: A qHTS for Small Molecule Inhibitors of Shiga Toxin; Vero cells, Shiga toxin protein synthesis inhibition reporter; inhibition, % at 38.7 µM; hit rate 9.2% among 290,000; in the data active = inhibition mostly above about 28%, no sharp cut-off; inactive = mostly below about 43%; also: 0% is about no effect
RE007 growth inh: qHTS Assay for Inhibitors of the HIV-1 protein Vpr; S. pombe RE007 Vpr strain, BacTiter-Glo ATP luminescence, 24 h; AID 651644, 2012; hit rate 0.21% among 360,000; Potency, µM (titrated, usually from 92.2 µM), inactives show at the top dose activity change, negative = less growth, hits mostly inhibitors; active = well fitted falling curve with a large enough effect; inconclusive = small, poorly fitted or top-dose-only effect; inactive = no such curve, though single readings can be large or run the other way; also: potency is read from the fitted curve at half-maximal effect; % is scaled to controls: 0 for no effect and ±100 for the full control effect; nearly all actives have a fitted effect of over 50% in size
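Fission yeast RE007 carrying one integrated HIV-1 vpr copy, seeded at OD 0.01 in PMG+AL medium with 23 nL pinned compound. Grown 24 h at 30 degrees; viability read by BacTiter-Glo luminescence after 5 min.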
CHX counter: Cycloheximide Counterscreen for Small Molecule Inhibitors of Shiga Toxin. max response, %. hit rate 12% among 300,000. cell reporter, cycloheximide protein synthesis inhibition counterscreen; in the data active = max response mostly above about 13%, no sharp cut-off; inactive = mostly below about 14%; also: read at 38.3 µM for the half of the compounds with a filed dose; 0% is about no effect
Active calls of the source: *; u = inconclusive; x = no result given; + = active, no number; [ ] = another dose, or the depositor's remark. Shown is part of a subset that was picked to be rich in hits. Unless noted, calls follow the shape of the dose curve; as a rule, active = well fitted curve in the direction sought with a large enough effect; inconclusive = small, poorly fitted or top-dose-only effect, or another doubt; inactive = no such curve, though single readings can be large; an effect the other way counts as inactive or inconclusive.

SMILES | LmPK inh | Tb PYK inh | FBPA Giardia inh | Shiga toxin inh | RE007 growth inh | CHX counter
CC(=O)c1cccc(OCc2cc(C(=O)N(C)C(C)c3ccccn3)no2)c1 (configuration not stated) | 0.4% | -4.0% | 3.0% | 17.4 | 7.0% | 8.4
CC(=O)Nc1cc(C(=O)OCC(=O)c2ccccc2)ccc1C | -0.4% | 0.4% | 1.4% | + | 15.1% | 34.6*
c1ccc(C[n+]2csc3ccccc32)cc1 | 1.1% | u | -10.5% | 108.8* | 7.5% | 14.3
C=CCNC(=O)c1ccc(-n2cccc2)cc1 | 8.4% | -3.4% | -5.0% | 30.9 | -6.2% | 29.6*
CCC(C)NC(=O)Cn1c(COc2ccc(Cl)cc2Cl)nc2ccccc21 (configuration not stated) | 0.3% | -7.4% | 3.4% | 38.7* | 3.4% | 33.2*
O=C(CN(c1cccc([N+](=O)[O-])c1)S(=O)(=O)c1ccccc1)N1CCCCC1 | 5.1% | 0.7% | 7.0% | -6.7 | 22.7% | -2.5
CCC1=C([N+](=O)[O-])C(c2ccc3c(c2)OCO3)NC(=O)N1 (configuration not stated) | 0.3% | 0.8% | 4.2% | x | 2.3% | -2.6
CN(C(=O)NC1CCCCC1)c1ccccc1 | 1.1% | -3.9% | 1.0% | -11.0 | 3.6% | -3.2
O=C(Nc1ccc(Oc2ccccc2)cc1)C1CCN(c2ncccn2)CC1 | -0.9% | -5.9% | 11.5% | 3.8 | 10.8% | -3.0
CCCOC(=S)NC(=O)c1sc2ccccc2c1Cl | -2.6% | -15.1% | -15.0% | 63.3* | -10.1% | 39.8*
COc1ccc(CCn2c(=N)c(C(=O)NCc3ccco3)cc3c(=O)n4ccccc4nc32)cc1OC | x | -1.7% | x | x | 2.9% | x
Cc1nc2ccccc2nc1N1CCOCC1 | -2.7% | 2.6% | 1.4% | 10.6 | -0.8% | -0.5
C=C(C)Cn1c2ccc(NC(=O)NCCc3ccccc3)cc2c(=O)n1C | x | 0.2% | x | x | 4.6%[18.4 µM] | x
COc1cccc2cc(-c3ccccc3)c(=O)oc12 | u | -2.3% | 2.2% | 103.9* | u | 47.8*
Cc1ccc(CSC2=Nc3ccccc3C3=NC(CCC(=O)NCCc4ccccc4)C(=O)N23)cc1 (configuration not stated) | x | -1.0% | x | x | x | x
COc1ccccc1NC(=O)N(Cc1ccccc1)c1ccccn1 | 9.0% | -9.1% | -5.9% | 32.3* | 4.7% | 9.6
CCN(CC)c1nn2c(=O)c(C(=O)NCc3ccc(OC)cc3OC)cnc2s1 | x | 1.2% | x | x | x | x
O=C(O)CN1C(=O)/C(=C\c2cc(Br)ccc2OCc2ccc(F)cc2)SC1=S | 5.7% | 2.1% | 14.0% | -6.9 | -3.0% | -4.0
O=C(NCc1ccccc1Br)c1ccc(-n2cnc3cccnc32)cc1 | x | 5.9%[15.4 µM] | x | x | x | x
COc1cc(/C=N/NC(=O)c2nonc2N)cc(OC)c1OC | -1.9% | -0.6% | -0.6% | 87.0* | 13.3% | 32.3*
COc1ccc(C(=O)N/N=C(\C)Cn2nc([N+](=O)[O-])cc2C)cc1 | -8.5% | -1.9% | -2.3% | 58.4* | -6.6% | 15.7
O=C(C1CC(c2ccc(F)cc2)=NO1)N1CCC2(CC1)OCCO2 (configuration not stated) | 5.0% | 1.2% | 2.5% | 71.2* | 2.3% | 45.1*
O=C(N/N=C(\c1ccccc1)c1ccccn1)c1ccccc1Cl | -9.3% | 0.8% | 19.7% | -3.6 | 30.2% | 0.8
CC(C)(C)n1ncc2c(=O)n(CC(=O)NCc3ccco3)cnc21 | 0.9% | 1.1% | 6.4% | 67.0* | 15.2% | 45.9*
Cc1ccc(-n2ncc3c(NNC(=O)c4ccco4)ncnc32)cc1Cl | 2.1% | 1.1% | 12.8% | 84.2 | -2.1% | 56.9*
Cc1cc(C(=O)OCC(N)=O)c(C)n1-c1ccccc1 | 1.7% | -0.1% | 3.3% | 40.7* | 4.8% | 33.1*
CCCCc1ccc(Nc2nc(CCC)cc(=O)[nH]2)cc1 | 0.6% | 0.7% | -4.4% | -9.7 | 4.2% | -0.8
